These results are taken from PubChem BioAssay (NCATS).

Experiment [1] in a line: qHTS assay for small molecule agonists of retinoid X receptor alpha signaling (AID 588544; calls by dose curve). The conditions noted are these: HEK293T RXRa-UAS-bla, beta-lactamase reporter, 18 h; 530 nm emission. In general terms: In qHTS, concentration-response curves come from the screen itself.
Experiment [2] has as its target Retinoic acid receptor RXR-alpha (Homo sapiens) (UniProt P19793). Described as above. The conditions noted are these: HEK293T RXRa-UAS-bla, beta-lactamase reporter, 18 h; series mostly up to 76.7 µM.
Experiment [3] is described as follows: qHTS assay for small molecule antagonists of retinoid X receptor alpha signaling (AID 588546; active = well fitted inhibition curve with a large enough effect in the signal ratio, with a control signal flat, not every such curve was filed as active; the % refers to the signal ratio;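 note: cells stimulated with 9-cis-retinoic acid as agonist; % is set by controls: 0 for no effect and ±100 for the full control effect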). The conditions noted are these: HEK293T RXRa-UAS-bla, beta-lactamase ratio, antagonist mode; measured here: W530 green channel, cytotoxicity proxy. Put shortly: (§1)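 Beta-lactamase reporter inhibition, read as CCF4 fluorescence ratio (ex 405, em 460/530 nm) after 2 h at RT. HEK293T UAS-bla cells, 2500/well, were stimulated with 9-cis-RA at 500 or 100 nM final alongside test compound for 18 h at 37 C.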

Experiment [4] concerns the target Retinoic acid receptor RXR-alpha (Homo sapiens) (UniProt P19793). The description is as above. The conditions noted are these: HEK293T RXRa-UAS-bla, beta-lactamase ratio, antagonist mode. A digest of the protocol:
as §1

Experiment [5] deals with Thyroid hormone receptor beta (Homo sapiens) (UniProt P10828). Put plainly: qHTS assay for small molecule antagonists of thyroid hormone receptor beta signaling (AID 588547; active = well fitted inhibition curve with a large enough effect in the signal ratio, with a control signal flat, not every such curve was filed as active; the % refers to the signal ratio;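 note: cells stimulated with 0.4 nM T3 agonist during compound exposure; % is set by controls: 0 for no effect and ±100 for the full control effect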). The conditions noted are these: TR-UAS-bla HEK293, beta-lactamase ratio, antagonist mode, 18 h. Put shortly:
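TR-UAS-bla GripTite HEK293 cells in 2% charcoal/dextran FBS medium; compounds 0.59 nM to 92 uM with T3 at 0.4nM final, 18 h at 37 C. Beta-lactamase read by CCF4 fluorescence (460/530 nm); Hill fits gave IC50 and efficacy.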

Experiment [6] concerns the target Voltage-gated inwardly rectifying potassium channel KCNH2 (Homo sapiens) (UniProt Q12809). Kind of experiment: qHTS Assay for Small Molecule Inhibitors of the Human hERG Channel Activity (AID 588834).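 Note: top concentration of the series differs between compounds; % is set by controls: 0 for no effect and ±100 for the full control effect; lower thallium flux fluorescence means stronger hERG block; nearly all actives have a fitted effect of over 50% in size.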 The conditions noted are these: U2OS BacMam hERG, FluxOR thallium flux fluorescence; series mostly up to 46.1 µM. Put shortly: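 In hERG-transduced U2OS cells, dye-loaded for 1 hr at room temperature in dark, test compounds incubated 10 min at 37 °C before thallium stimulation. AC50 values derived by Hill modelling of concentration-response.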

Experiment [7] has as its target Luciferin 4-monooxygenase (Photinus pyralis) (UniProt P08659). Kind of experiment: Biochemical firefly luciferase enzyme assay for NPC (AID 624030).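 Note: purified P. pyralis luciferase at 10 nM with luciferin and ATP substrate; 0% = DMSO and -100% = full luciferase inhibition by PTC124 control; nearly all actives have a fitted effect of over 70% in size.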 The conditions noted are these: purified P. pyralis luciferase, luminescence, 5 min; series mostly up to 58.6 µM. Put shortly: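 Purified P. pyralis luciferase at 10 nM in 50 mM Tris Acetate (final), luminescence read within 5 minutes of enzyme addition to compounds. Activity normalised to PTC124 versus DMSO; concentration-response curves classed by r2, magnitude and activity.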

Experiment [8] in a line: S16 Schwann cell viability assay (CellTiter-Glo assay) (AID 624031).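 Note: native untransfected S16 rat Schwann cells; plate controls were DMSO-treated cells for no effect and cell-free wells for full effect; nearly all actives have a fitted effect of over 70% in size.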 The conditions noted are these: S16 rat Schwann cells viability, 24 h; series mostly up to 57.5 µM. Put shortly: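 Rat S16 Schwann cells without reporter constructs received compound or DMSO for 24 h at 37 °C under 5% CO2. Cellular ATP was then quantified by CellTiter-Glo luminescence, with vehicle wells defined as 0% activity and cell-free wells as reference.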
A general note: ATP-based viability assays read luminescence as a measure of living cells.

Experiment [9] can be described thus: S16 Schwann cell PMP22 intronic element firefly luciferase assay (AID 624032).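 Note: plate controls were DMSO for no effect and PTC124 positive control mean for full effect; nearly all actives have a fitted effect of over 30% in size.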 The conditions noted are these: S16 rat Schwann cells, PMP22 element FLuc, 24 h; series mostly up to 57.5 µM. Put shortly:
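Rat S16 Schwann cells stably carrying firefly luciferase driven by a PMP22 intronic element, in 10% FBS, treated 24 h at 37 C. ONE-Glo luminescence normalized to PTC124 control and DMSO (0%); curves classed by r2, magnitude and activity.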

A short description of experiment [10]: qHTS of Trypanosoma Brucei Inhibitors: LOPAC Validation (AID 624147). Note: 0% is about no effect. The conditions noted are these: purified enzyme assay, luminescence, 45 min; series mostly up to 57.5 µM. Put shortly:
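ADP (130 uM final) triggers the TbPYK reaction after compound addition; incubation is 45 min at room temperature. Kinase-Glo Plus is then added and luminescence imaged. Normalized data are fitted to concentration-effect curves.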

Experiment [11] concerns the target Glucagon-like peptide 1 receptor (Homo sapiens) (UniProt P43220). Put plainly: qHTS of GLP-1 Receptor Agonists: LOPAC Validation (AID 624148).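 Note: 0% is about no effect; higher luminescence signal means agonism.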 The conditions noted are these: GLP-1R agonist cell assay; series mostly up to 46.1 µM. Put shortly:
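HEK293 cells stably co-expressing GLP-1R and a cAMP-responsive luciferase reporter, plated 12 hours before compound, then incubated 4-6 hr at 37 deg C. Luminescence read 12 min after detection reagent.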

Experiment [12] in a line: qHTS of Nrf2 Activators: LOPAC Validation (AID 624149). Note: 0% is about no effect. The conditions noted are these: Nrf2/ARE reporter cell assay; series mostly up to 46.1 µM. A digest of the protocol:
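Luciferase signal from ARE activation, read with Steady-Glo after 30 min at room temperature. Compounds were pin-transferred onto AREc32_Fluc cells (1000/well, OPTI-MEM/5% FBS, seeded overnight) and left 24 hr at 37 deg C.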

A short description of experiment [13]: HTS Assay for Allosteric Antagonists of the Human D2 Dopamine Receptor: Hit Validation in HTRF (AID 624455).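 Note: stable D1 dopamine receptor cell line scored for blocking the D1 response; % is set by controls: 0 for no effect and ±100 for the full control effect.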 The conditions noted are these: Cells stably expressing D1 dopamine receptor, inhibition mode; series mostly up to 46.1 µM. Put shortly: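 Inhibition of the D1-mediated response was measured by HTRF. Cells used were a line stably expressing the D1 dopamine receptor.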
A general note: Time-resolved FRET reads energy transfer from a long-lived donor to a nearby acceptor.

Experiment [14] deals with Peroxisome proliferator-activated receptor gamma (Homo sapiens) (UniProt P37231). Put plainly: qHTS assay for small molecule antagonists of peroxisome proliferator-activated receptor gamma signaling (AID 588537; active = well fitted inhibition curve with a large enough effect in the signal ratio, with a control signal flat, not every such curve was filed as active; the % refers to the signal ratio;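 note: reporter cells co-stimulated with 50 nM rosiglitazone agonist during compound treatment; % of control where 0% means no effect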). The conditions noted are these: HEK293 PPARg-UAS-bla, beta-lactamase ratio, antagonist mode; series mostly up to 76.8 µM. Put shortly:
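Fluorescence at 460 and 530 nm (405 nm excitation) reported beta-lactamase cleavage of CCF4 after 2 h room-temperature loading. HEK293 reporter cells in 1% charcoal/dextran-treated FBS had received compound and rosiglitazone for 16 h.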

In experiment [15] the target is Thyroid hormone receptor beta (Homo sapiens) (UniProt P10828). Kind of experiment: qHTS assay for small molecule agonists of thyroid hormone receptor beta signaling (AID 588545; calls by dose curve). The conditions noted are these: TR-UAS-bla GripTite HEK 293, beta-lactamase ratio, agonist mode, 18 h, percent of T3 response, DMSO as zero; series mostly up to 76.7 µM. Put shortly:
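Agonist-mode beta-lactamase reporter assay, HEK 293 cells, 2% charcoal/dextran FBS; cells plated 4 hrs, compound 18 hrs at 37 C, CCF4 2 hrs RT. Normalized to 10 nM T3 (100%) and DMSO (0%); Hill fit gives EC50, efficacy.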

Experiment [16] can be described thus: S16 Schwann cell PMP22 intronic element beta-lactamase assay (AID 624044; calls by dose curve;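 note: 0% = DMSO and -100% = potassium clavulanate positive control; nearly all actives have a fitted effect of over 15% in size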). The conditions noted are these: S16 rat Schwann cells, PMP22 element beta-lactamase FRET, 24 h; series mostly up to 38.3 µM. A digest of the protocol:
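Beta-lactamase reporter under a PMP22 intronic regulatory element in stable S16 rat Schwann cells; 24 h compound exposure. 460 nm blue signal normalized between DMSO (0%) and potassium clavulanate, with 535 nm FRET tracking viability; curves classed by r2 and response.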

Experiment [17] addresses Vitamin D3 receptor (Homo sapiens) (UniProt P11473). Put plainly: qHTS assay for small molecule antagonists of vitamin D receptor signaling (AID 588541; calls by dose curve;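 note: receptor activated by calcitriol during compound treatment; % is set by controls: 0 for no effect and ±100 for the full control effect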). The conditions noted are these: HEK293T VDR-UAS-bla, beta-lactamase ratio, antagonist mode; series mostly up to 76.7 µM. A digest of the protocol:
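VDR-UAS-bla HEK293T cells in 2% charcoal-stripped FBS were stimulated with 1-alpha,25-dihydroxyvitamin D3 (3 nM final) plus compound for 16 h at 37 C. The beta-lactamase CCF4 readout was normalized to 50 nM agonist and DMSO, and Hill fits gave IC50.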

The target is the same in experiment [18]. Kind of experiment: qHTS assay for small molecule agonists of vitamin D receptor signaling (AID 588543; calls by dose curve;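 note: 0% = DMSO basal and 100% = reference agonist control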). The conditions noted are these: HEK293T VDR-UAS-bla, beta-lactamase ratio, 16 h; series mostly up to 76.8 µM. A digest of the protocol: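 GeneBLAzer VDR-UAS-bla HEK293T cells in 2% charcoal-stripped FBS medium were dosed with compound titrations for 16 h at 37 °C; CCF4 β-lactamase readout (405 nm ex, 460/530 nm em). EC50 and efficacy from Hill fits, normalized to 50 nM calcitriol (100%) and DMSO (0%).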

SMILES strings stand for the structures. Inconclusive results are not listed. Calls of active or inactive are those of the source. Unless noted, calls come from the whole dose curve; as a rule, active = well fitted curve in the direction sought with a large enough effect; inconclusive = small, poorly fitted or top-dose-only effect, or another doubt; inactive = no such curve, though single readings can be large; an effect the other way counts as inactive or inconclusive.

Thyroid hormone receptor beta (Homo sapiens), sequence (P10828 whole entry, looked up): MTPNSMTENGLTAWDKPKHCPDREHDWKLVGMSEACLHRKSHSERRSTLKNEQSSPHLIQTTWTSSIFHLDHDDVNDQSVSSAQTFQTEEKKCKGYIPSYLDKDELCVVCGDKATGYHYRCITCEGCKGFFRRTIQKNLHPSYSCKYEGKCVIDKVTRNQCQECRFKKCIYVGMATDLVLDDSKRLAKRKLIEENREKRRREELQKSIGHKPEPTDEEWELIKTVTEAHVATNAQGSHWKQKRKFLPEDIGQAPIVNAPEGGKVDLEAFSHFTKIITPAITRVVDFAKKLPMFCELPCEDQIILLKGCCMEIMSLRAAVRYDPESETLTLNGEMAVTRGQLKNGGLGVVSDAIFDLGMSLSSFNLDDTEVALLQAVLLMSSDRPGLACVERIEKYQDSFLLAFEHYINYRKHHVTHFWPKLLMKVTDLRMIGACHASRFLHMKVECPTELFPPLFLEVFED
Glucagon-like peptide 1 receptor (Homo sapiens), sequence (P43220 whole entry, looked up): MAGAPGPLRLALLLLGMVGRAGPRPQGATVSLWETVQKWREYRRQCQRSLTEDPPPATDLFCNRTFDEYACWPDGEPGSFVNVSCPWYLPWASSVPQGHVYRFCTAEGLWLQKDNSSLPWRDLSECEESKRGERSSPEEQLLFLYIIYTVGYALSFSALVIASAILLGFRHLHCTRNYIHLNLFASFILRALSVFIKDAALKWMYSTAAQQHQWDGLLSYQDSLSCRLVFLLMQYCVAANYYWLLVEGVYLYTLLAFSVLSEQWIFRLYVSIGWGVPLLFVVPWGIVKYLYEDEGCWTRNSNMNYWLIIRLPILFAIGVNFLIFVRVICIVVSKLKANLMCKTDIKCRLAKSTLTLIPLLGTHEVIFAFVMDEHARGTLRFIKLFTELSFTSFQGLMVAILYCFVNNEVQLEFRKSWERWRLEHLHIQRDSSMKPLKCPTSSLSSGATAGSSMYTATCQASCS
Luciferin 4-monooxygenase (Photinus pyralis), sequence (P08659 whole entry, looked up): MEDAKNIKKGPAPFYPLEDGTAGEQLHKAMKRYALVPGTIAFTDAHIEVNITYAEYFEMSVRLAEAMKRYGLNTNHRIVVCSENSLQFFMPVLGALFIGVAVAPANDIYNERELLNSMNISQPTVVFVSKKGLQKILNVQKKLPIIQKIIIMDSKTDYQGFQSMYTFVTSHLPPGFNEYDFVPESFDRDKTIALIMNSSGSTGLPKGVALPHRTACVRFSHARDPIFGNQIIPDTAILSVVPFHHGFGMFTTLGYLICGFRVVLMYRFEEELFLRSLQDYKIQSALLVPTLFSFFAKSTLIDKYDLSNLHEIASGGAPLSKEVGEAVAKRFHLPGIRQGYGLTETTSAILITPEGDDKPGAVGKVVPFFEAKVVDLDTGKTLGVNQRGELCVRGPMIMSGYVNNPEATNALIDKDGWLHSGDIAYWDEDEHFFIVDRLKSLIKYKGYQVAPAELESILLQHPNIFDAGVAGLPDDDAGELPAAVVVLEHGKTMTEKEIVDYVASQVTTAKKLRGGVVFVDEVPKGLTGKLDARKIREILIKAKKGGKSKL
Retinoic acid receptor RXR-alpha (Homo sapiens), sequence (P19793 whole entry, looked up): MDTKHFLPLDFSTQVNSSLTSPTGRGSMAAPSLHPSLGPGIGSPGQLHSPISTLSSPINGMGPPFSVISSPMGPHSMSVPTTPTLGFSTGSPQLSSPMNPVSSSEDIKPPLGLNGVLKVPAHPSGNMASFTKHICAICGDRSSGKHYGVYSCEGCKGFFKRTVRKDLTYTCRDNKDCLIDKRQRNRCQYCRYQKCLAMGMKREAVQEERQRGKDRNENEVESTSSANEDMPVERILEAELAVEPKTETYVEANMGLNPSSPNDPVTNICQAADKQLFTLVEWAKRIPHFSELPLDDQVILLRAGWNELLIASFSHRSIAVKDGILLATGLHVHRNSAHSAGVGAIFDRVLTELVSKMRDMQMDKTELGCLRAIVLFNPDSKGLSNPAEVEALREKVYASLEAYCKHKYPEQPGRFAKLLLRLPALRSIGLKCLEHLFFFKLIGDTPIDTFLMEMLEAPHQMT
Voltage-gated inwardly rectifying potassium channel KCNH2 (Homo sapiens), sequence (Q12809 whole entry, looked up): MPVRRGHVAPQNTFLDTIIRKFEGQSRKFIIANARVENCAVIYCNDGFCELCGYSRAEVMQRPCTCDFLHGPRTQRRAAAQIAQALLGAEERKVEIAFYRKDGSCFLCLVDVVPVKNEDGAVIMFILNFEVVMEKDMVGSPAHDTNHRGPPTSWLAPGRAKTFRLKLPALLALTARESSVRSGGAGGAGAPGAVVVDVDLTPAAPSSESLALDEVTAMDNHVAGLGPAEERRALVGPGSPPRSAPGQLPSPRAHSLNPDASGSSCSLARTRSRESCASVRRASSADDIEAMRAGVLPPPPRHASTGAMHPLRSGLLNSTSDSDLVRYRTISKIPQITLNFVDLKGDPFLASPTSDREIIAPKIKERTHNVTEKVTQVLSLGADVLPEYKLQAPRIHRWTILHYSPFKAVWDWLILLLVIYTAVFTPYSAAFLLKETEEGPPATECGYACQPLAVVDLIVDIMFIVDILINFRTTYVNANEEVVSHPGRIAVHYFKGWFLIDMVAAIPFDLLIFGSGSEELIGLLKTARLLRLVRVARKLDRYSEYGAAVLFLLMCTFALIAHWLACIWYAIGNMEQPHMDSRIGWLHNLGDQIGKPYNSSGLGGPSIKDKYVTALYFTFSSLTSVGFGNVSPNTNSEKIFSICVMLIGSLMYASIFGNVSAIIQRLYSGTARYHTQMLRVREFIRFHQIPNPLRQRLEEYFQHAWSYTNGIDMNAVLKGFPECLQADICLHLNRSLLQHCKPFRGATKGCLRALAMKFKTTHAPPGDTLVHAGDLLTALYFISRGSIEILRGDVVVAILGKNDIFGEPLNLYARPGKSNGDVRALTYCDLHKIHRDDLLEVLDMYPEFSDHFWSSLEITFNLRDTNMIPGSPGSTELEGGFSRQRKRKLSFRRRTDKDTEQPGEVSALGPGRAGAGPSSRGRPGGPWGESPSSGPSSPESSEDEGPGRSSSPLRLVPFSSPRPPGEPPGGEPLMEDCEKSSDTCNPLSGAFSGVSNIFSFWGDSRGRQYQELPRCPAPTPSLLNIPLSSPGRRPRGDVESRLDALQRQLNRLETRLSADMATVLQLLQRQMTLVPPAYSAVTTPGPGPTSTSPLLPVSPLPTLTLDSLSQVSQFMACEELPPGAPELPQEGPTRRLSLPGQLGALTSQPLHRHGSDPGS
Vitamin D3 receptor (Homo sapiens), sequence (P11473 whole entry, looked up): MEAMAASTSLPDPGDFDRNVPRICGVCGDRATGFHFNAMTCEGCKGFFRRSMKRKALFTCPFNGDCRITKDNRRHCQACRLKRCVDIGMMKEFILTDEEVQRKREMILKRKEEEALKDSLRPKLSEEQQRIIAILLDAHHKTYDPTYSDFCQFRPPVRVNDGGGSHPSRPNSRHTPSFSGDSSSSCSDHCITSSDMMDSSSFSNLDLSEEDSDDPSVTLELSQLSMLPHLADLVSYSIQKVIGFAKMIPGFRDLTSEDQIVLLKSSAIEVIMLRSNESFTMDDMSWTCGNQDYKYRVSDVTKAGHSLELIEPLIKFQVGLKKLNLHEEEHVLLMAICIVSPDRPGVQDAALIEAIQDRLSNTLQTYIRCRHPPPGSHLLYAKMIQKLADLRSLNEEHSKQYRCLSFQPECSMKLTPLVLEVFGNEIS
Peroxisome proliferator-activated receptor gamma (Homo sapiens), sequence (P37231 whole entry, looked up): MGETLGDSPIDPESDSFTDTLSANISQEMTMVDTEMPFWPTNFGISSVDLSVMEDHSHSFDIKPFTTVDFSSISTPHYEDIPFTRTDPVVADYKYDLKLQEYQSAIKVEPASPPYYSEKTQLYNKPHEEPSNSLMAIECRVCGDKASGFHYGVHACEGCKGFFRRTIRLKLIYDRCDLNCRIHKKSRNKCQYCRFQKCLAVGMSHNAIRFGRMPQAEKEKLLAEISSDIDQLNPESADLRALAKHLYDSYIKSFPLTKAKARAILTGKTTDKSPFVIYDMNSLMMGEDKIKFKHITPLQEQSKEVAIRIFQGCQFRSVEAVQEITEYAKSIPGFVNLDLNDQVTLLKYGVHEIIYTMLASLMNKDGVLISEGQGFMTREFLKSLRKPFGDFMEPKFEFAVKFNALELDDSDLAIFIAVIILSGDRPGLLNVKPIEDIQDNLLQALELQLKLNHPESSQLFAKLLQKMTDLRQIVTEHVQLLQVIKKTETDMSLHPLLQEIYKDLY

As to `O=NN(CCCl)C(=O)NCCCl`, the max response in experiment [1] was -5%; in [3] it was -3.42%; in experiment [4], 0.269% (inactive). The call in experiment [2], in experiment [10], in experiment [11] and in experiment [12] was inactive. Also, the activity change % (negative = inhibition) in [5] is 11.9% (inactive). Further, the Potency result in [6], in [7], in experiment [8], in experiment [9] and in experiment [13] was “inactive” each time.

With `Cc1[nH]c(=O)c(C#N)cc1-c1ccncc1`, the result in experiment [14], in experiment [15], in experiment [10], in experiment [11] and in experiment [12] was inactive. In addition, the max response in experiment [3] is -2.65%; in experiment [4], -8.79% (inactive). Besides, in experiment [5], the activity change % (negative = inhibition) is -2.81% (inactive). The Potency result in experiment [7], in experiment [8] and in experiment [13] was “inactive” throughout.

As for `Nc1ccc(S(=O)(=O)Nc2ccnn2-c2ccccc2)cc1`, the Potency result in [6], in experiment [7], in experiment [8], in experiment [9] and in experiment [13] was “inactive” each time. For the same compound, the outcome in experiment [16], in [10], in experiment [11] and in experiment [12] was inactive.

As for `O=C1CCc2cc(OCCCCc3nnnn3C3CCCCC3)ccc2N1`, the Potency entry in [6], in experiment [7], in experiment [8] and in [13] was “inactive” throughout. The compound was classed as inactive in experiment [10], in [11] and in experiment [12].

`CC(C)NCC(O)COc1ccc(COCCOC(C)C)cc1` (stereo unspecified): the Potency result in experiment [6], in [7], in experiment [8], in experiment [9] and in experiment [13] was “inactive” each time. Also, the compound was classed as inactive in experiment [10], in experiment [11] and in experiment [12].

For `CCCCNc1cc(C(=O)O)cc(S(N)(=O)=O)c1Oc1ccccc1`, the Potency result in [6], in [7], in [8], in [9] and in experiment [13] was “inactive” each time. Further, the outcome in experiment [16], in experiment [10], in experiment [11] and in experiment [12] was inactive.

In the case of `Clc1cccc(Cl)c1NC1=NCCN1`, the Potency result in [6], in [7], in experiment [8], in experiment [9] and in experiment [13] was “inactive” in each case. The result in experiment [10], in experiment [11] and in experiment [12] was inactive.

For `CC(C)(C)NCC(O)c1ccc(O)c(CO)c1` (stereo unspecified), the Potency result in experiment [6], in [7], in experiment [8] and in experiment [13] was “inactive” each time. Also, the call in experiment [10] was inactive.

For the compound `NC(N)=NC(=O)c1nc(Cl)c(N)nc1N`, the outcome in experiment [17], in experiment [18], in [2], in experiment [15], in experiment [10] and in [11] was inactive. For the same compound, the outcome in experiment [12] was inactive. Further, the max response in experiment [1] is -3.06%; in experiment [3], -9.32%; in experiment [4], 33% (inactive). For the same compound, the activity change % (negative = inhibition) in experiment [5] was 4.66% (inactive). The Potency entry in experiment [6], in experiment [7], in experiment [8], in experiment [9] and in experiment [13] was “inactive” throughout.
